Five compounds from PubChem BioAssay can be followed below.

The source made the active and inactive calls. Unless noted, no rule for the calls is given here.

Assay [1] in a line: compounds binding Alexa647 anti-His antibody – biochemical, small-molecule microarray, 635 nm fluorescence, artefact control for SMM control protein annotation, primary screen (AID 1128).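 Also: score merges feature fluorescence with signal-to-noise for each printed compound spot.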 The following applies: higher = more signal.
Assay [2] deals with Human papillomavirus type 1a E7 protein (residues 1-88). The assay can be described thus: HPV1a E7 small-molecule binders, primary screen, biochemical, small-molecule microarray, residues 1-88, 635 nm (AID 1129). Conditions: small-molecule microarray binding, fluorescence 635 nm; higher = more signal.
Assay [3] has as its target Focal adhesion kinase 1 (Homo sapiens) (UniProt Q05397). The assay can be described thus: PTK2 protein binding on printed compound slides – biochemical, small-molecule microarray, 635/667 nm fluorescence, BSA, DTT, primary screen (AID 1130).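 Also: composite of spot emission at 667 nm and signal to noise over triplicate slides.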 Conditions: 635 nm fluorescence, higher = more signal.
The test system of assay [4] is Fibrinogen (Alexa647-labelled). The assay can be described thus: Alexa647-fibrinogen binding to printed small molecules – biochemical, small-molecule microarray, 635/667 nm fluorescence, artefact control for SMM control-protein annotation, profiling panel (AID 1131).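 Also: z-score merges 667 nm fluorescence with per-spot signal-to-noise over triplicate slides.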 The following applies: fibrinogen-A647 binding fluorescence, higher = more signal.
The target of assay [5] is Follistatin (Homo sapiens) (UniProt P19883). The assay can be described thus: FST protein binding to printed compounds – biochemical, small-molecule microarray, 635/667 nm fluorescence, primary screen (AID 1132). Conditions: 635 nm fluorescence, higher = more signal.
Assay [6] addresses Fibroblast growth factor 2 (Homo sapiens) (UniProt P09038). The assay can be described thus: basic fibroblast growth factor binding to printed compounds – biochemical, small-molecule microarray, 635/667 nm fluorescence, primary screen (AID 1133). Conditions: FGF2, fluorescence 635/667, higher = more signal.
Assay [7] can be described thus: JC-1 mitochondrial potential readout, lung cancer cells – cell-based, A549, JC-1 fluorescence, basal, 24 h, 100 nL, profiling panel (AID 1138).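 Also: A549 lung adenocarcinoma cells under basal conditions with no added stimulus; test concentration not given here.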 Conditions: higher = more signal.
Assay [8] deals with Lefty1. Kind of assay: Lefty1 protein binding to printed compounds – biochemical, small-molecule microarray, 635/667 nm fluorescence, primary screen (AID 1139). Conditions: fluorescence 635/667, higher = more signal.
Assay [9] has as its system wheat germ agglutinin (Triticum aestivum), Alexa647-labelled. Kind of assay: Alexa647-WGA lectin binding to printed small molecules – biochemical, small-molecule microarray, 635/667 nm fluorescence, artefact control for SMM control-protein annotation, profiling panel (AID 1140).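 Also: score merges 667 nm feature emission with signal to noise over triplicate slides.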 Conditions: WGA-A647 binding, 635 nm fluorescence, higher = more signal.
Assay [10] deals with Luciferin 4-monooxygenase (Photinus pyralis) (UniProt P08659). The assay can be described thus: inhibition of purified Photinus pyralis luciferase – biochemical, luminescence, purified enzyme, 2006 set, primary screen (AID 1141).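 Also: cell-free assay with purified firefly luciferase at 100 ng per well in PBS; test concentration not given here.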 The following applies: purified firefly luciferase, SteadyGlo luminescence, 30 min; higher = more signal, called active from +8 up or from −8 down.
The subject of assay [11] is Wnt5a (protein binding on small-molecule microarray). Kind of assay: small molecules binding Wnt5a protein – biophysical, small-molecule microarray, 635/667 nm fluorescence, primary screen (AID 1142).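 Also: fluorescence read at 667 nm with signal to noise per printed feature.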 The following applies: 635 nm fluorescence, higher = more signal.
Assay [12] is described as follows: ATP-based viability of Huh7 replicon cells – cell-based, CellTiter-Glo luminescence, basal, 48 h, cytotoxicity control for HCV replication inhibitor project, primary screen (AID 1143).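 Also: Huh7 hepatoma cells carrying a hepatitis C replication reporter with no stimulus; test concentration not given here.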 The following applies: higher = more signal, called active from +8 up or from −8 down. (In general: In antiviral work, replicon cells carry a viral genome segment that copies itself.)

A short description of assay [13]: Pseudomonas biofilm growth suppression – PAO1 strain, BacTiter-Glo luminescence, LB-PBS, primary screen (AID 1144). The following applies: P. aeruginosa PAO1 biofilm, 12 h, higher = more signal.
The nature of assay [14]: basal CRE-LacZ reporter activity in PC12 – cell-based, unstimulated, primary screen (AID 1145). The following applies: no forskolin, luminescence, 4.5 h, higher = more signal, called active from +8 up or from −8 down.
Assay [15] can be described thus: forskolin-driven CRE-LacZ activity in PC12 – cell-based, CRE-LacZ reporter, forskolin-stimulated, primary screen (AID 1146).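 Also: PC12 cells with 6xCRE LacZ reporter stimulated by forskolin 10 µM; beta-galactosidase reporter signal reflecting CREB driven transcription.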 The following applies: luminescence, 4.5 h, higher = more signal, called active from +8 up or from −8 down.
Assay [16] addresses Streptavidin (Streptomyces avidinii) (UniProt P22629). Kind of assay: compounds binding control protein streptavidin – biophysical, small-molecule microarray, 635/667 nm fluorescence, artefact control for SMM compound annotation, primary screen (AID 1147).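 Also: signal reflects streptavidin binding to arrayed compounds as a control protein.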 The following applies: higher = more signal.
A short description of assay [17]: probe aInhba binding on compound microarray – biochemical, small-molecule microarray, 635/667 nm fluorescence, primary screen (AID 1148).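 Also: score merges 667nm spot fluorescence with signal-to-noise for antibody binding to printed compounds.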 Conditions: higher = more signal.
Assay [18] concerns the target Torsin-1A (Homo sapiens) (UniProt O14656). Kind of assay: TOR1A wild-type binding on microarray – cell lysate, small-molecule microarray, lysate, 635/667 nm, primary screen (AID 1149). The following applies: COS7 hTOR1A-WT lysate, 635 nm fluorescence, higher = more signal.
The target is the same in assay [19]. The assay can be described thus: torsin A mutant lysate binding on microarrays – cell lysate, small-molecule microarray, COS7 lysate, 635/667 nm fluorescence, primary screen (AID 1150).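 Also: score pools 667 nm emission and signal to noise measuring lysate protein binding.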 The following applies: COS7 hTOR1A mutant lysate, 635 nm fluorescence, higher = more signal.
The test system of assay [20] is Sonic hedgehog protein (Shh). The assay can be described thus: Sonic hedgehog microarray binding compounds – biochemical, small-molecule microarray, 635/667 nm fluorescence, primary screen (AID 1151).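 Also: Shh protein binding to compounds spotted on small-molecule microarray slides; score combines spot fluorescence intensity with signal-to-noise across triplicate slides.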 The following applies: 635 nm fluorescence, higher = more signal.

Chain of Streptavidin (Streptomyces avidinii) (P22629 whole entry, looked up): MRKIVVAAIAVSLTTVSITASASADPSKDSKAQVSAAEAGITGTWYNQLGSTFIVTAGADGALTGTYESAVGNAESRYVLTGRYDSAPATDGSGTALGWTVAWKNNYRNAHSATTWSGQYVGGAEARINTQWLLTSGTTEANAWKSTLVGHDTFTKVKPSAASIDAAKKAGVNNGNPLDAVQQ
Chain of Luciferin 4-monooxygenase (Photinus pyralis) (P08659 whole entry, looked up): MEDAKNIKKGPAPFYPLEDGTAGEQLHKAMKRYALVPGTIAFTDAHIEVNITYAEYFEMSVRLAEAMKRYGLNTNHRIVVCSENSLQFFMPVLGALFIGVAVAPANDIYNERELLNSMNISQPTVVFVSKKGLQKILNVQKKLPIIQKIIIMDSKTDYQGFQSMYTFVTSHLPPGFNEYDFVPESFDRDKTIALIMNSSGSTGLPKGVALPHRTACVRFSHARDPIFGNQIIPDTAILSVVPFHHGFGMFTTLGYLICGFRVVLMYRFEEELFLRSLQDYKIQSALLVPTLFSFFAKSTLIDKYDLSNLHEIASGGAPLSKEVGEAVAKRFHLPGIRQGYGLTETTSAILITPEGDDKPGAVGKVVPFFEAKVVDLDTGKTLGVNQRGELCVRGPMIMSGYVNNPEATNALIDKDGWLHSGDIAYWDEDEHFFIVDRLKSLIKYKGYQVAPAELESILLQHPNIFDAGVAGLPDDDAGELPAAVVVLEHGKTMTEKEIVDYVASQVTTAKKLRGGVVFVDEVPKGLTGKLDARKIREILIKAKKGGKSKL
Chain of Torsin-1A (Homo sapiens) (O14656 whole entry, looked up): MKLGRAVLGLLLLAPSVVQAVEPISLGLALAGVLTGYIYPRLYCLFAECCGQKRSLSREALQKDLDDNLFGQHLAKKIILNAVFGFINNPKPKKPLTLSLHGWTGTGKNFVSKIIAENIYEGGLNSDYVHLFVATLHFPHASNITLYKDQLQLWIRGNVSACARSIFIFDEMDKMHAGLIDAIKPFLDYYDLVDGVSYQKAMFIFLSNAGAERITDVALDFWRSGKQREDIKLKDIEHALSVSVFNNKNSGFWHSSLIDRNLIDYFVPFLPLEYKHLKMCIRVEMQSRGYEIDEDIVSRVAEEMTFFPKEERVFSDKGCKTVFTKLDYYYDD
Chain of Focal adhesion kinase 1 (Homo sapiens) (Q05397 whole entry, looked up): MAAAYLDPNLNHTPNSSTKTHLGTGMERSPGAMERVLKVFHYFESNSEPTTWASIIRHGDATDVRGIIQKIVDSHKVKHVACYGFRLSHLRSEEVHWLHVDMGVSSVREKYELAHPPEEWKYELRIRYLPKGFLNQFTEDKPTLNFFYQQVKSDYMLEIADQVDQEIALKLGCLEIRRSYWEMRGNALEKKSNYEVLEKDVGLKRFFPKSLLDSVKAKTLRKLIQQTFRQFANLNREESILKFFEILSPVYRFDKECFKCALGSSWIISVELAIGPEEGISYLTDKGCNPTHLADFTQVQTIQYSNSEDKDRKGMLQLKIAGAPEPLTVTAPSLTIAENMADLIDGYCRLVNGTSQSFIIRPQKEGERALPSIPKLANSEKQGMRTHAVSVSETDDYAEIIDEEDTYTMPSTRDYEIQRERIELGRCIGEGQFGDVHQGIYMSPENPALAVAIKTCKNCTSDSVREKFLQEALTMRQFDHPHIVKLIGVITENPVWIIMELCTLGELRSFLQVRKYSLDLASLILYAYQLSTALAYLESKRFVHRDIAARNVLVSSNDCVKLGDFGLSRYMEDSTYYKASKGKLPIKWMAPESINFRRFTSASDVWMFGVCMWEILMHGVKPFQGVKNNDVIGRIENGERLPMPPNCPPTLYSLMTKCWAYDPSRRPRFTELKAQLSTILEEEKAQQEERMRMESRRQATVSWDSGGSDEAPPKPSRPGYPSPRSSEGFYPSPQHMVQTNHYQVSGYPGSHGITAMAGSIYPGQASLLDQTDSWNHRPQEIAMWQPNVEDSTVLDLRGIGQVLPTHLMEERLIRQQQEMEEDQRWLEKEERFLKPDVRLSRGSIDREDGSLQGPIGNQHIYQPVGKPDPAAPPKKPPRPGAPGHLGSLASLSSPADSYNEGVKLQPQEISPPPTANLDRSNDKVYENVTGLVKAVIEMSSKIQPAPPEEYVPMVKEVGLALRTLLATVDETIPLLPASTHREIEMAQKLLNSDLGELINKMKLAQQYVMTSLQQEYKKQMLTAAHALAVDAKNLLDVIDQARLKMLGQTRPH
Chain of Follistatin (Homo sapiens) (P19883 whole entry, looked up): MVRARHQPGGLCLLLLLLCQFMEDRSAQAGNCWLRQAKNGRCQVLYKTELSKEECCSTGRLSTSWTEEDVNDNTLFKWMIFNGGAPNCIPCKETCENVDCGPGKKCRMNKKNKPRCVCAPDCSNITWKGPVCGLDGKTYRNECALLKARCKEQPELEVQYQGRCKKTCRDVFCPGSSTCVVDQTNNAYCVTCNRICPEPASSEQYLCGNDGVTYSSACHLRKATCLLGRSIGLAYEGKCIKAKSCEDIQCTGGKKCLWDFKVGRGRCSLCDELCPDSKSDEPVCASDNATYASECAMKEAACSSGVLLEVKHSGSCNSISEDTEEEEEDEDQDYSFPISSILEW
Chain of Fibroblast growth factor 2 (Homo sapiens) (P09038 whole entry, looked up): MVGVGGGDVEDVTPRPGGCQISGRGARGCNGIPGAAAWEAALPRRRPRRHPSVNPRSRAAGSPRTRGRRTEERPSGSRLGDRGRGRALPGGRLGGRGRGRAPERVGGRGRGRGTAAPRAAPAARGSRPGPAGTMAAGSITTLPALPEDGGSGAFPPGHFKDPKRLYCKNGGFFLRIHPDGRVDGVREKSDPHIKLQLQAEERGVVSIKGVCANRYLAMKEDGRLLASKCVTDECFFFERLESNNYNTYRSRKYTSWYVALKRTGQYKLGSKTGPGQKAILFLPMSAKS

For `COc1ccc([Si](C)(C)[C@@H]2[C@@H](CC(=O)N3CCC[C@H]3CO)O[C@]3(C(=O)N(Cc4ccc(N5C(=O)c6cccc7cccc5c67)cc4)c4ccccc43)[C@H]2C)cc1`, the composite z-score came out at 1.96 in assay [1]; 1.2 in [2]; 0.566 in assay [3]; 0.759 in [4]; 1.1 in [5]; 1.54 in assay [6]. Further, the composite z-score in assay [8] came out at 1.2; in assay [9], 0.719; in assay [11], 0.761; in [16] it was 0.0541; in assay [17], 0.0184; in assay [18], 0.344. Further, the composite z-score was 0.72 in [19] and 2.06 in [20]. The z-score was -0.438 in assay [7]; 0.508 (inactive) in assay [10]; -4.78 (inactive) in [12]; -0.489 (inactive) in assay [13]; 0.995 (inactive) in assay [14]; -0.0202 (inactive) in [15].
On to `COCCOC(=O)N1C(=O)[C@@]2(c3cc(C#CC4=CCCCC4)ccc31)[C@H](C(=O)N1CCN(c3ncccn3)CC1)[C@H]1C(=O)O[C@H](c3ccccc3)[C@H](c3ccccc3)N1[C@@H]2c1ccc(O)cc1`, for which the composite z-score in assay [1] was 1.26; in assay [2], 1.19; in assay [3], 0.778; in assay [4] it was 0.804; in assay [5] it was 1.21; in [6], 0.29. Moreover, the composite z-score in assay [8] was 0.819; in assay [9], 1.11; in assay [11] it was 0.282; in [16], 0.45; in assay [17], -0.0736; in assay [18], 0.714. Moreover, the composite z-score in assay [19] worked out at 0.296; in [20], 1.5. Further, the z-score is -1.05 in assay [7]; -0.94 (inactive) in [10]; -1.17 (inactive) in assay [12]; -0.13 (inactive) in assay [13]; 0.761 (inactive) in assay [14]; -0.0066 (inactive) in assay [15].
Regarding `C=CCNC(=O)[C@H]1[C@@H]2C(=O)O[C@@H](c3ccccc3)[C@@H](c3ccccc3)N2[C@@H](c2ccccc2OCCO)[C@]12C(=O)N(C(=O)OCCOC)c1ccc(C#CC3=CCCCC3)cc12`, the composite z-score was 0.108 in assay [1]; 1.24 in assay [2]; 0.369 in assay [3]; 0.975 in assay [4]; 1.21 in assay [5]; 0.685 in assay [6]. The composite z-score came to 0.885 in assay [8]; 0.993 in [9]; 0.356 in assay [11]; 1.08 in assay [16]; 0.423 in assay [17]; 1.02 in assay [18]. The composite z-score in [19] was determined as 0.798; in assay [20], 0.826. The z-score was -0.295 in [7]; -1.48 (inactive) in [10]; -4.73 (inactive) in assay [12]; 1.37 (inactive) in assay [13]; -0.333 (inactive) in assay [14]; 0.371 (inactive) in [15].
For `COCCOC(=O)N1C(=O)[C@@]2(c3cc(C#CC4(O)CCCCCC4)ccc31)[C@H](C(N)=O)[C@H]1C(=O)O[C@H](c3ccccc3)[C@H](c3ccccc3)N1[C@@H]2c1ccccc1OCCO`, the composite z-score in assay [1] was 1.84; in [2], 1.22; in assay [3] it was 0.988; in [4] it was 0.662; in assay [5] it was 1.17; in [6] it was 1.56. In addition, the composite z-score is 0.569 in assay [8]; 0.26 in [9]; 0.507 in [11]; 0.143 in assay [16]; -0.522 in assay [17]; 0.329 in assay [18]. The composite z-score is 0.445 in [19] and 1.34 in assay [20]. The z-score was -0.994 in assay [7]; -0.806 (inactive) in [10]; -6.12 (inactive) in assay [12]; 0.533 (inactive) in assay [13]; 0.0921 (inactive) in assay [14]; 0.0643 (inactive) in assay [15].
With `CON(C)C(=O)C=C1C[C@@H](c2cccc(Cl)c2)O[C@@H](c2cccc(Cl)c2)O1`, the composite z-score in [1] is 1.15; in [2], 0.878; in [3], 0.441; in assay [4], 0.472; in assay [5], 0.412; in assay [6] it was 0.372. The composite z-score was 0.669 in assay [8]; 0.462 in assay [9]; -0.124 in assay [11]; 2.55 in [16]; -0.183 in assay [17]; 0.643 in assay [18]. Moreover, the composite z-score in assay [19] was found to be 0.124; in assay [20], 0.774. Besides, the z-score in assay [7] was 3.69; in [10], -0.344 (inactive); in assay [12], -3.94 (inactive); in [13], 0.875 (inactive); in assay [14], 0.481 (inactive); in assay [15], -1.07 (inactive).
